Measurements from PubChem BioAssay (NCI).
The panel holds about 79,000 compounds, 15% with a hit somewhere; the sample as a whole holds those more often. A number with no mark means an inactive call. Calls of active or inactive are those of the source. Rule as the data show it: active = growth inhibition above about 70%; inactive = the rest.

Tests used:
[1] = NCI Yeast Anticancer Drug Screen. Data for the rad52 strain (AID 147);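 also: 0% = growth of vehicle-treated control cultures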; conditions: S. cerevisiae rad52 mutant growth inhibition, stronger effect = higher value
How it was run: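 Measured: yeast growth inhibition. System: strain with a defined DNA damage repair alteration. Reference: vehicle-treated control cultures.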

[2] = NCI Yeast Anticancer Drug Screen. Data for the wt1 strain (AID 149);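 also: 0% = growth of vehicle-treated wt1 cultures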; conditions: S. cerevisiae wt1 strain (SPY 50644) growth inhibition, stronger effect = higher value
How it was run: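 Vehicle-normalised growth inhibition; strain wt1; compound exposure.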

[3] = NCI Yeast Anticancer Drug Screen. Data for the rad50EPP+ strain (AID 151);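 also: 0% = growth of vehicle-treated control cultures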; conditions: S. cerevisiae rad50 mutant strain, stronger effect = higher value
How it was run: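 One strain with a rad50 alteration (rad50EPP+) was compound-treated, its growth then compared to that of vehicle controls.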

[4] = NCI Yeast Anticancer Drug Screen. Data for the mgt1 strain (AID 153); conditions: S. cerevisiae mgt1 mutant growth inhibition, stronger effect = higher value
How it was run: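 After exposure of the mgt1 yeast mutant to compound, growth was measured and reported as inhibition compared with vehicle controls.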

[5] = NCI Yeast Anticancer Drug Screen. Data for the rad50 strain (AID 155);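 also: 0% = growth of vehicle-only cultures of the same strain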; conditions: S. cerevisiae rad50 strain growth inhibition, stronger effect = higher value
How it was run: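 A DNA repair-deficient yeast mutant serves as the test organism; compound-induced growth inhibition is calculated against vehicle-treated cells.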

[6] = NCI Yeast Anticancer Drug Screen. Data for the mec2-1 strain (AID 157); conditions: S. cerevisiae mec2-1 strain, stronger effect = higher value
How it was run: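 Test agents were screened against the mec2-1 yeast strain, with defined DNA repair or cell cycle alteration. Growth was scored as inhibition against vehicle-only controls.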

[7] = NCI Yeast Anticancer Drug Screen. Data for the rad14 strain (AID 159);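 also: 0% = growth of vehicle-treated control cultures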; conditions: S. cerevisiae rad14 strain growth inhibition, stronger effect = higher value
How it was run: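 Vehicle-treated cultures served as the baseline for growth inhibition of a DNA repair-mutant yeast strain exposed to each compound.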

[8] = NCI Yeast Anticancer Drug Screen. Data for the sgs1 mgt1 strain (AID 161);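 also: 0% = growth of cultures given vehicle only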; conditions: S. cerevisiae sgs1 mgt1 strain, stronger effect = higher value
How it was run: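 Genetically altered yeast, compound exposure, growth inhibition relative to vehicle.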

[9] = NCI Yeast Anticancer Drug Screen. Data for the CLN2oe strain (AID 163);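 also: 0% = growth of vehicle-only control cultures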; conditions: S. cerevisiae CLN2oe strain, stronger effect = higher value
How it was run: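 Here, growth inhibition in a cell-cycle-altered yeast strain after compound exposure was quantified against vehicle control growth.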

[10] = NCI Yeast Anticancer Drug Screen. Data for the cln2 rad14 strain (AID 165);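 also: 0% = growth equal to vehicle treated cultures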; conditions: S. cerevisiae cln2 rad14 strain, stronger effect = higher value
How it was run: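 Growth of compound-exposed yeast (cln2 rad14 genotype) measured and expressed as inhibition relative to vehicle.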

[11] = NCI Yeast Anticancer Drug Screen. Data for the bub3 strain (AID 167); conditions: S. cerevisiae bub3 mutant strain, stronger effect = higher value
How it was run: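 Inhibition values come from growth of compound-treated mutant yeast normalised to vehicle-treated controls.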

[12] = NCI Yeast Anticancer Drug Screen. Data for the wt2 strain (AID 169);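 also: 0% = growth of vehicle-treated yeast cultures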; conditions: S. cerevisiae wt2 strain growth inhibition, stronger effect = higher value
How it was run: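 Genetically defined yeast strains from a DNA-repair/cell-cycle panel were used. Compound-exposed yeast growth was measured, and the inhibition was calculated relative to vehicle treatment.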

[13] = NCI Yeast Anticancer Drug Screen. Data for the mlh1 strain (AID 171);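 also: 0% = growth of vehicle-treated control cultures of the same strain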; conditions: S. cerevisiae mlh1 strain growth inhibition, stronger effect = higher value
How it was run: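 Here the genetically defined yeast mutant is grown with each compound, and the extent to which its growth falls below that of vehicle-exposed cells is reported.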

[14] = NCI Yeast Anticancer Drug Screen. Data for the sgs1 strain (AID 173);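 also: 0% = growth of vehicle-only control cultures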; conditions: S. cerevisiae sgs1 mutant, stronger effect = higher value
How it was run: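 Relative growth inhibition, referenced to vehicle, was determined in a yeast strain with a defined alteration affecting DNA damage repair or cell cycle control after compound exposure.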

[15] = NCI Yeast Anticancer Drug Screen. Data for the mlh1 rad18 strain (AID 175); conditions: S. cerevisiae mlh1 rad18 strain growth inhibition, stronger effect = higher value
How it was run: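 In this whole-cell yeast screen, a strain with altered DNA damage repair is challenged with compound, and its growth is measured against matched vehicle-treated controls.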

[16] = NCI Yeast Anticancer Drug Screen. Data for the rad18 strain (AID 177); conditions: S. cerevisiae rad18 mutant growth inhibition, stronger effect = higher value
How it was run: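 Screen uses a yeast strain with a defined lesion in DNA damage repair; compound effect is read as loss of growth compared to untreated vehicle cultures.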

[17] = at 5.0 µM (retest, dose inferred, filed as 0.5)
[18] = at 50.0 µM (retest, dose inferred, filed as 5.0)

O=C(c1cc(=O)c2ccc(O)cc2o1)c1ccc(Cl)cc1Cl
growth inhibition ([1]; at 1.2 µM): -31%
growth inhibition ([1]; at 3.7 µM): -32%
growth inhibition ([1]; at 11.0 µM): 8%
growth inhibition ([1]; at 33.0 µM): 90% (active)
growth inhibition ([1]; at 100.0 µM): 92% (active)
growth inhibition ([2]; at 1.2 µM): -6%
growth inhibition ([2]; at 3.7 µM): 1%
growth inhibition ([2]; at 11.0 µM): -2%
growth inhibition ([2]; at 33.0 µM): 75% (active)
growth inhibition ([2]; at 100.0 µM): 92% (active)
growth inhibition ([3]; at 1.2 µM): -23%
growth inhibition ([3]; at 3.7 µM): -7%
growth inhibition ([3]; at 11.0 µM): 52%
growth inhibition ([3]; at 33.0 µM): 94% (active)
growth inhibition ([3]; at 100.0 µM): 96% (active)
growth inhibition ([4]; at 1.2 µM): -9%
growth inhibition ([4]; at 3.7 µM): -18%
growth inhibition ([4]; at 11.0 µM): 21%
growth inhibition ([4]; at 33.0 µM): 89% (active)
growth inhibition ([4]; at 100.0 µM): 90% (active)
growth inhibition ([5]; at 1.2 µM): -11%
growth inhibition ([5]; at 3.7 µM): -16%
growth inhibition [5, 17]: 23%
growth inhibition ([5]; at 11.0 µM): 12%
growth inhibition ([5]; at 33.0 µM): 94% (active)
growth inhibition [5, 18]: 95% (active)
growth inhibition ([5]; at 50.0 µM): 86.5% (active)
growth inhibition ([5]; at 100.0 µM): 93% (active)
growth inhibition ([6]; at 1.2 µM): -27%
growth inhibition ([6]; at 3.7 µM): -13%
growth inhibition [6, 17]: -30%
growth inhibition ([6]; at 11.0 µM): 5%
growth inhibition ([6]; at 33.0 µM): 80% (active)
growth inhibition [6, 18]: 95% (active)
growth inhibition ([6]; at 50.0 µM): 85.2% (active)
growth inhibition ([6]; at 100.0 µM): 93% (active)
growth inhibition ([7]; at 1.2 µM): 2%
growth inhibition ([7]; at 3.7 µM): 4%
growth inhibition ([7]; at 11.0 µM): 19%
growth inhibition ([7]; at 33.0 µM): 76% (active)
growth inhibition ([7]; at 100.0 µM): 91% (active)
growth inhibition [8, 17]: 3%
growth inhibition [8, 18]: 92% (active)
growth inhibition ([8]; at 50.0 µM): 88% (active)
growth inhibition ([9]; at 1.2 µM): -23%
growth inhibition ([9]; at 3.7 µM): -8%
growth inhibition ([9]; at 11.0 µM): 23%
growth inhibition ([9]; at 33.0 µM): 94% (active)
growth inhibition ([9]; at 100.0 µM): 92% (active)
growth inhibition [10, 17]: 13%
growth inhibition [10, 18]: 93% (active)
growth inhibition ([10]; at 50.0 µM): 78.2% (active)
growth inhibition ([11]; at 1.2 µM): -16%
growth inhibition ([11]; at 3.7 µM): -11%
growth inhibition [11, 17]: 23%
growth inhibition ([11]; at 11.0 µM): 46%
growth inhibition ([11]; at 33.0 µM): 95% (active)
growth inhibition [11, 18]: 97% (active)
growth inhibition ([11]; at 50.0 µM): 88.5% (active)
growth inhibition ([11]; at 100.0 µM): 94% (active)
growth inhibition ([12]; at 1.2 µM): -4%
growth inhibition ([12]; at 3.7 µM): -4%
growth inhibition ([12]; at 11.0 µM): 0%
growth inhibition ([12]; at 33.0 µM): 68%
growth inhibition ([12]; at 100.0 µM): 88% (active)
growth inhibition ([13]; at 1.2 µM): -19%
growth inhibition ([13]; at 3.7 µM): -7%
growth inhibition ([13]; at 11.0 µM): 33%
growth inhibition ([13]; at 33.0 µM): 91% (active)
growth inhibition ([13]; at 100.0 µM): 92% (active)
growth inhibition ([14]; at 1.2 µM): -18%
growth inhibition ([14]; at 3.7 µM): -14%
growth inhibition ([14]; at 11.0 µM): 60%
growth inhibition ([14]; at 33.0 µM): 95% (active)
growth inhibition ([14]; at 100.0 µM): 94% (active)
growth inhibition [15, 17]: 37%
growth inhibition [15, 18]: 96% (active)
growth inhibition ([15]; at 50.0 µM): 85.5% (active)
growth inhibition ([16]; at 1.2 µM): -6%
growth inhibition ([16]; at 3.7 µM): -19%
growth inhibition ([16]; at 11.0 µM): 19%
growth inhibition ([16]; at 33.0 µM): 94% (active)
growth inhibition ([16]; at 100.0 µM): 94% (active)

CCN(CC)CCNc1ccc(C)c2sc3ccc(O)cc3c(=O)c12
growth inhibition ([1]; at 1.2 µM): 60%
growth inhibition ([1]; at 3.7 µM): 89% (active)
growth inhibition ([1]; at 11.0 µM): 94% (active)
growth inhibition ([1]; at 33.0 µM): 98% (active)
growth inhibition ([1]; at 100.0 µM): 99% (active)
growth inhibition ([2]; at 1.2 µM): -7%
growth inhibition ([2]; at 3.7 µM): -10%
growth inhibition ([2]; at 11.0 µM): 8%
growth inhibition ([2]; at 33.0 µM): 79% (active)
growth inhibition ([2]; at 100.0 µM): 99% (active)
growth inhibition ([3]; at 1.2 µM): 37%
growth inhibition ([3]; at 3.7 µM): 50%
growth inhibition ([3]; at 11.0 µM): 78% (active)
growth inhibition ([3]; at 33.0 µM): 84% (active)
growth inhibition ([3]; at 100.0 µM): 98% (active)
growth inhibition ([4]; at 1.2 µM): 7%
growth inhibition ([4]; at 3.7 µM): 27%
growth inhibition ([4]; at 11.0 µM): 23%
growth inhibition ([4]; at 33.0 µM): 89% (active)
growth inhibition ([4]; at 100.0 µM): 99% (active)
growth inhibition ([5]; at 1.2 µM): 72% (active)
growth inhibition ([5]; at 3.7 µM): 94% (active)
growth inhibition [5, 17]: 52%
growth inhibition ([5]; at 11.0 µM): 96% (active)
growth inhibition ([5]; at 33.0 µM): 98% (active)
growth inhibition [5, 18]: 98% (active)
growth inhibition ([5]; at 50.0 µM): 90.3% (active)
growth inhibition ([5]; at 100.0 µM): 99% (active)
growth inhibition ([6]; at 1.2 µM): -1%
growth inhibition ([6]; at 3.7 µM): 17%
growth inhibition [6, 17]: 4%
growth inhibition ([6]; at 11.0 µM): 36%
growth inhibition ([6]; at 33.0 µM): 91% (active)
growth inhibition [6, 18]: 98% (active)
growth inhibition ([6]; at 50.0 µM): 92% (active)
growth inhibition ([6]; at 100.0 µM): 99% (active)
growth inhibition ([7]; at 1.2 µM): 23%
growth inhibition ([7]; at 3.7 µM): 29%
growth inhibition ([7]; at 11.0 µM): 34%
growth inhibition ([7]; at 33.0 µM): 93% (active)
growth inhibition ([7]; at 100.0 µM): 99% (active)
growth inhibition [8, 17]: 9%
growth inhibition [8, 18]: 99% (active)
growth inhibition ([8]; at 50.0 µM): 91.7% (active)
growth inhibition ([9]; at 1.2 µM): 39%
growth inhibition ([9]; at 3.7 µM): 33%
growth inhibition ([9]; at 11.0 µM): 39%
growth inhibition ([9]; at 33.0 µM): 94% (active)
growth inhibition ([9]; at 100.0 µM): 99% (active)
growth inhibition [10, 17]: 12%
growth inhibition [10, 18]: 98% (active)
growth inhibition ([10]; at 50.0 µM): 90.9% (active)
growth inhibition ([11]; at 1.2 µM): -1%
growth inhibition ([11]; at 3.7 µM): 10%
growth inhibition [11, 17]: -1%
growth inhibition ([11]; at 11.0 µM): 16%
growth inhibition ([11]; at 33.0 µM): 91% (active)
growth inhibition [11, 18]: 99% (active)
growth inhibition ([11]; at 50.0 µM): 91.2% (active)
growth inhibition ([11]; at 100.0 µM): 99% (active)
growth inhibition ([12]; at 1.2 µM): -20%
growth inhibition ([12]; at 3.7 µM): -18%
growth inhibition ([12]; at 11.0 µM): -17%
growth inhibition ([12]; at 33.0 µM): 98% (active)
growth inhibition ([12]; at 100.0 µM): 98% (active)
growth inhibition ([13]; at 1.2 µM): 45%
growth inhibition ([13]; at 3.7 µM): 43%
growth inhibition ([13]; at 11.0 µM): 29%
growth inhibition ([13]; at 33.0 µM): 86% (active)
growth inhibition ([13]; at 100.0 µM): 99% (active)
growth inhibition ([14]; at 1.2 µM): 23%
growth inhibition ([14]; at 3.7 µM): 32%
growth inhibition ([14]; at 11.0 µM): 43%
growth inhibition ([14]; at 33.0 µM): 97% (active)
growth inhibition ([14]; at 100.0 µM): 99% (active)
growth inhibition [15, 17]: 12%
growth inhibition [15, 18]: 99% (active)
growth inhibition ([15]; at 50.0 µM): 91% (active)
growth inhibition ([16]; at 1.2 µM): 6%
growth inhibition ([16]; at 3.7 µM): 5%
growth inhibition ([16]; at 11.0 µM): 12%
growth inhibition ([16]; at 33.0 µM): 97% (active)
growth inhibition ([16]; at 100.0 µM): 99% (active)
